Pol iota inh: blocks human DNA polymerase iota activity | Q9UNA4 | Pol iota fluorescent replication assay, 10 min | Potency, µM (titrated, usually from 115 µM), for the others: at the top dose activity, negative = inhibition, most hits filed as inhibitors | 390,000 tested, 1% active | AID 588590; note: potency is the fitted concentration of half-maximal effect
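Pol iota at 10 nM preincubated 15 min with compounds at room temperature; reaction started with fluorescent substrate, 50 nM final. Fluorescence read kinetically at 0 and 10 min; buffer-only wells as negative control.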
ALOX12 inh: blocks human arachidonate 12S-lipoxygenase; P18054; purified 12hLO, xylenol orange hydroperoxide absorbance; Potency, µM (titrated, usually from 108 µM), for the others: at the highest dose activity change, negative = inhibition, actives largely listed as inhibitors; 580,000 tested, 1.1% active; note: potency is the fitted concentration of half-maximal effect; % is set by controls: 0 for no effect and ±100 for the full control effect
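Hydroperoxide product was detected by ferrous iron/xylenol orange as the 573 to 405 nm absorbance ratio. Arachidonic acid at 40 uM (final) was turned over for 30 min at room temperature by 150 nM human 12hLO, pH 7.0 Hepes buffer, after 15 min compound preincubation.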
POLB inh: blocks human DNA polymerase beta activity | Potency, µM (series often up to 114 µM), for the others: at the top dose activity change, negative = inhibition, usual class: inhibitors | 340,000 tested, 1.3% active | Pol beta primer extension/strand displacement, fluorescence kinetic | P06746; note: potency is the fitted concentration of half-maximal effect; % is set by controls: 0 for no effect and ±100 for the full control effect
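Reaction started by 50 nM substrate onto compound-treated Pol beta (10 nM, 15 min preincubation, room temperature); plates read at 0 min and 10 min. Normalized concentration-effect data fitted by four-parameter Hill equation.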
Pol kappa inh-1: DNA polymerase kappa (human) inhibition | Q9UBT6 | purified Pol kappa, fluorescent DNA synthesis assay, 10 min | Potency, µM (highest dose often 107 µM), for inactives: at the top dose activity, negative = inhibition, actives largely listed as inhibitors | 400,000 tested, 0.53% active; note: potency is the fitted concentration of half-maximal effect; % is set by controls: 0 for no effect and ±100 for the full control effect
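10 nM Pol kappa preincubated 15 min at room temperature with compounds, then reaction started with substrate at 50 nM final. Fluorescence read kinetically at 0 and 10 min; buffer-only wells served as negative control.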
Pol eta inh-1: DNA polymerase eta (human) inhibition; Q9Y253; recombinant Pol eta, fluorescent DNA replication assay; Potency, µM (highest dose often 114 µM), without a hit: top-dose activity change, negative = inhibition, most hits filed as inhibitors; 390,000 tested, 1.2% active; note: potency is the fitted concentration of half-maximal effect; % is set by controls: 0 for no effect and ±100 for the full control effect
Target sequence (Q9Y253 whole entry, looked up): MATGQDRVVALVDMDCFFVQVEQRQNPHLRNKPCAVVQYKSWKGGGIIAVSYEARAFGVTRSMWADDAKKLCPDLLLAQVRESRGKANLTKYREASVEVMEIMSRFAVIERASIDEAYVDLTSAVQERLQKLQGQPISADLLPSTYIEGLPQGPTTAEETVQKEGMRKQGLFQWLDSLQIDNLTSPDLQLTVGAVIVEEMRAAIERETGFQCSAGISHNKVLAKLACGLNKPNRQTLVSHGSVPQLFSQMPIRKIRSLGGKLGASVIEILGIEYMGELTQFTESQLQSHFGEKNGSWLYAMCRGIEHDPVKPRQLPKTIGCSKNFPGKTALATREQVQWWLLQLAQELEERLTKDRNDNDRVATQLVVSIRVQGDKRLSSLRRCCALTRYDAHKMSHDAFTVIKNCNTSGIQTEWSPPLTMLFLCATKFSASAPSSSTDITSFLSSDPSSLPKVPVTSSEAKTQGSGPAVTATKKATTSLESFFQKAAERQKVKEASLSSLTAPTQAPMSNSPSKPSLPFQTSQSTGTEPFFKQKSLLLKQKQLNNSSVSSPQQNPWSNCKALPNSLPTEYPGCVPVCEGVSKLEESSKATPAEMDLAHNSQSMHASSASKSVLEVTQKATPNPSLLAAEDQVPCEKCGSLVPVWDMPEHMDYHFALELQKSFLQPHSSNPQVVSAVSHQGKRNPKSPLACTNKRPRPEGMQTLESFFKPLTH
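Pol eta at 10 nM preincubated with compounds 15 min at room temperature; reaction started with fluorescent substrate (50 nM final) and read kinetically at 0 and 10 min.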
PI5P4Ka inh: PI5P4K alpha (human) kinase inhibition; 330,000 tested, 1.2% active; max response, %; PI5P4Kalpha enzyme, ADP-Glo luminescence, 60 min; active compounds read low; active = max response of -50% or lower; inconclusive = between -30% and -50%; inactive = -30% or higher; note: value at the top dose of about 77 µM; % is set by controls: 0 for no effect and ±100 for the full control effect
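Reactions run in 0.038 M HEPES pH 7.4, 0.28 mM EGTA, 0.1% CHAPS and 5% DMSO, with PI5P4Kalpha, substrate, compound and 5 microM ATP final, one hour at room temperature. Readout is ADP-Glo luminescence.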
TbPGK inh: blocks T. brucei phosphoglycerate kinase; TbPGK coupled GAPDH assay, Kinase-Glo luminescence; shares compounds with Pol kappa inh-1; 500 tested, 79% active; Potency, µM (top dose mostly 57.5 µM), without a hit: top-dose activity change, negative = inhibition, most hits filed as inhibitors; note: potency is the fitted concentration of half-maximal effect; % is set by controls: 0 for no effect and ±100 for the full control effect; nearly all actives have a fitted effect of over 65% in size
POLI cherry-pick: Inhibitors of human DNA polymerase iota, confirmation; shares compounds with Pol kappa inh-1; Pol iota primer extension, TAMRA/BHQ fluorescence; Potency, µM, most hits filed as inhibitors; 1,500 tested, 77% active; AID 720496; note: potency is the fitted concentration of half-maximal effect
GALK inh confirm: confirmation of human galactokinase (GALK) inhibitors; shares compounds with Pol eta inh-1; purified GALK, Kinase-Glo ATP depletion luminescence; Potency, µM (highest dose often 115 µM), without a hit: top-dose activity, negative = inhibition, hits mostly inhibitors; 150 tested, 70% active
Redox cycling: counter-screen for GALK inhibitors: redox cycling H2O2 generation; shares compounds with Pol eta inh-1; Phenol red-HRP H2O2 redox cycling, absorbance 600 nm; Potency, µM (series often up to 115 µM), for the others: at the highest dose activity change, negative = H2O2 signal, hits mostly inhibitors; 150 tested, 40% active
HEK293 viability: reduces HEK-293 cell viability in GALK counter-screen; 170 tested, 10% active; HEK-293 viability, ATP luminescence (CellTiter-Glo), 24/48 h; shares compounds with Pol eta inh-1; AID 2547; Potency, µM (doses to about 46.1 µM), for the others: at the highest dose activity change, negative = cytotoxicity, actives largely listed as inhibitors; note: potency is the fitted concentration of half-maximal effect; % is set by controls: 0 for no effect and ±100 for the full control effect
Pol kappa inh-2: Pol kappa (human) inhibition, cherry-pick confirmation; AID 720501; purified Pol-kappa, fluorescent strand-displacement substrate; shares compounds with Pol eta inh-1; Potency, µM, usual class: inhibitors; 920 tested, 76% active; note: potency is the fitted concentration of half-maximal effect
Pol eta inh-2: confirmation of human DNA polymerase eta inhibitors | shares compounds with Pol eta inh-1 | Pol eta primer extension, TAMRA/BHQ fluorescence, 10 min | Potency, µM, most hits filed as inhibitors | 2,600 tested, 64% active; note: potency is the fitted concentration of half-maximal effect
Starred values were filed as active, the others as inactive; ? = inconclusive; . = no result given; [ ] = remark or other dose. In the library only some 2.9% were active in any assay of this set; here they are far more common. Unless noted, calls come from the whole dose curve; as a rule, active = well fitted curve in the direction sought with a large enough effect; inconclusive = small, poorly fitted or top-dose-only effect, or another doubt; inactive = no such curve, though single readings can be large; an effect the other way counts as inactive or inconclusive.

SMILES	Pol iota inh	ALOX12 inh	POLB inh	Pol kappa inh-1	Pol eta inh-1	PI5P4Ka inh	POLI cherry-pick	Pol eta inh-2	others
COc1ccc(/C=N/Nc2nncc3ccccc23)cc1	-17%	?	-4%	-7%	5%	-29	.	.	TbPGK inh=18µM*
CCC(NC(=O)c1ccc(OC)c(OC)c1)c1cccs1 (centres undefined)	.	9%	.	.	.	.	.	.
Cc1ccc2nc(/C(C#N)=C\c3ccc(N4CCCCC4)c([N+](=O)[O-])c3)[nH]c2c1	?	?	25µM*	-11%	-14%	.	38*	60*	Pol kappa inh-2=47*
O=C(O)c1ccccc1NS(=O)(=O)c1ccc(N/N=C/c2cccc(O)c2O)c([N+](=O)[O-])c1	10µM*	40µM*	.	28µM*	3.2µM*	?	34*	30*	TbPGK inh=12µM*
COc1cc(/C=N/NC(N)=O)ccc1OC(=O)c1ccc(C)cc1	.	.	39%	.	.	.	.	.
COc1ccc(C(=O)N/N=C/c2ccc(OC)c(COc3c(F)c(F)cc(F)c3F)c2)cc1	45µM*	0%	50µM*	-16%	?	-5	?	.	Pol kappa inh-2=?
CN(C)c1cc(Cl)c2nonc2c1N	10µM*	40µM*	-26%	-23%	79µM*	-10	75*	76*	GALK inh confirm=21µM*;Redox cycling=12µM*;HEK293 viability=19%
Cc1ccc(C)c(CN2C(=O)CSc3ccc(C(=O)NCCN4CCOCC4)cc32)c1	106%	1%	-12%	-5%	-5%	-10	.	.	GALK inh confirm=-10%;Redox cycling=-9%;HEK293 viability=1%
N#CC1=C2SCN(Cc3ccco3)CN2C(=O)CC1c1ccc(Cl)cc1 (centres undefined)	-4%	?	-24%	-31%	-12%	?	.	.
COC(=O)c1ccccc1NC(=O)c1cc2nc(-c3ccc(OC)cc3)cc(C(F)(F)F)n2n1	-2%	-8%	40%	-9%	0%	.	.	.
CCN1/C(=C/c2ccc3cc(C)ccc3[n+]2CC)Sc2cc(C)c(C)cc21	87%	50µM*	14µM*	-22%	?	-13	42*	76*
CC(CNC(=O)c1cc(C2CC2)nc2ccccc12)N(C)C (centres undefined)	.	8%	.	.	.	.	.	.
O=C(Nc1ccc(N2CCCCC2)cc1)c1ccc([N+](=O)[O-])o1	40µM*	-19%	40µM*	?	50µM*	?	34*	60*
O=c1c(N2CCc3ccccc3C2)csc2ccc(Cl)cc12	92%	8%	-2%	-11%[60.1 µM]	-16%	.	.	.
O=C(N=Nc1c(O)[nH]c2ccccc12)c1cc(-c2cccs2)[nH]n1	?	-10%	?	-30%	56µM*	-16	67*	.	Pol kappa inh-2=?
CC1(C)CC(=O)C2=C(C1)NC(Nc1nc3ccccc3o1)=NC2c1ccccc1 (centres undefined)	14%	.	.	0%	.	.	.	.	HEK293 viability=-11%
COc1cccc(-c2nc(-c3ccc(NC(=O)c4ccncc4)cc3)no2)c1	?	0%	14µM*	-27%	35µM*	-3	11*	11*
CCN1CCN(CCNC(=O)c2ccc3nc(-c4cccc(C)c4)c(-c4cccc(C)c4)nc3c2)CC1	-1%	9%	19%	12%	-25%	11	.	.	GALK inh confirm=?;Redox cycling=-27%;HEK293 viability=?
Cc1ccc2nc3sc(C(=O)Nc4ccc(F)cc4)cc3cc2c1	?	-22%	2.5µM*	-2%[60.1 µM]	-11%	.	75*	.
O=C(NCC1CCCO1)c1ccccc1NS(=O)(=O)c1ccc2[nH]c(=O)[nH]c2c1 (centres undefined)	.	14%	.	.	.	.	.	.
O=C(Nc1ccc(NC(=O)c2ccco2)c(Cl)c1)c1ccc2c(c1)OCCO2	?	-23%	?	?	?	1	?	.
O=C(O)c1cccc(N2C(=O)/C(=C/c3ccc(SCc4ccc(Cl)cc4)o3)SC2=S)c1	?	3.5µM*	3.2µM*	79µM*	7.9µM*	-73*	34*	19*	TbPGK inh=33µM*;Pol kappa inh-2=3.4*
COc1ccc2nc(SCC(C)=O)c(C#N)cc2c1	-18%	?	-28%	-11%	1%	1	.	.
Cc1ccc(S(=O)(=O)N/N=C\c2ccc([N+](=O)[O-])o2)cc1	?	?	-3%	-15%	11%	.	.	.
CC1(C)C=C2C(=NN(c3ccccc3)C(N)=C2C#N)CO1	14µM*	0%	-13%	-3%	18µM*	6	?	.	GALK inh confirm=27µM*;Redox cycling=12µM*;HEK293 viability=1%
Cn1cnnc1SCC(=O)Nc1ncc([N+](=O)[O-])s1	7.9µM*	?	.	71µM*	2.8µM*	-50*	19*	15*	Pol kappa inh-2=3.4*
Cc1cccc(N2CCN(CC(O)COc3ccc4ccccc4c3)CC2)c1 (centres undefined)	31%	1%	.	-7%	-3%	0	.	.
CC(=O)Nc1sc2c(c1-c1nc3ccccc3s1)CCNC2	.	.	.	.	.	.	21*	.	Pol kappa inh-2=8.4*
Cc1nc(S/C(=C/c2ccc(OCc3ccc(C(=O)O)cc3)cc2)C(=O)O)n[nH]1	4µM*	-11%	-26%	40µM*	20µM*	?	12*	27*

Screening data deposited in PubChem by National Center for Advancing Translational Sciences (NCATS).
